HCMV antiviral: qHTS Assay for inhibitors of the human cytomegalovirus (HCMV) | HFF cells, HCMV-luciferase reporter, 72 h; stronger effect = lower value | activity change, negative = inhibition, % at 57.5 µM | 410,000 compounds, 4.5% hits | AID 1259415, 2018; in the data active = activity change below about -60%; inconclusive = no clear call, values can overlap the other calls; inactive = above about -39%
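HFF cells seeded 16 h at 37C, treated with compounds, infected with luciferase-reporter HCMV at MOI 1 PFU/cell; luciferase read at 72 h post infection, normalized to buffer-only and Salinomycin controls.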
FMDV antiviral: High Throughput Screening for Foot and Mouth Disease Virus Antivirals | FMDV antiviral cell-based qHTS | Potency, µM (highest dose often 57.9 µM), for inactives: at the highest dose activity change, negative = inhibition, most hits filed as inhibitors | 410,000 compounds, 1.2% hits; calls by dose curve; tested in HEK293T cells; also: read-out not given here; potency is read from the fitted curve at half-maximal effect; nearly all actives have a fitted effect of over 45% in size
Vaccinia mCherry: qHTS for Stage-Specific Inhibitors of Vaccinia Orthopoxvirus: mCherry Reporter Primary qHTS; Vaccinia virus mCherry reporter infection, fluorescence; Potency, µM (top dose mostly 36.5 µM), for the others: top-dose activity change, negative = inhibition, usual class: inhibitors; 310,000 compounds, 0.63% hits; calls by dose curve; tested in A549 cells; also: potency is read from the fitted curve at half-maximal effect; nearly all actives have a fitted effect of over 35% in size
HCV inhibitor: qHTS Assay for Inhibitors of Hepatitis C Virus (HCV); Huh7.5.1 HCVcc-Cre infection, luciferase reporter, 44 h; Potency, µM (series often up to 41.8 µM), inactives show top-dose activity change, negative = inhibition, most hits filed as inhibitors; 340,000 compounds, 3.4% hits; active = well fitted inhibition curve with a large enough effect; inconclusive = small, poorly fitted or top-dose-only effect, or another doubt; inactive = no such curve, though single readings can be large or run the other way; also: potency is read from the fitted curve at half-maximal effect
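Luciferase read-out (15 sec integration) after a 15 min room-temperature substrate step quantifies HCVcc-Cre infection. Cells, 1,000 per well, had compound added 4 h post-plating, then virus at ~0.5 moi, and were cultured 44 h.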
VACV Venus inh: qHTS for Stage-Specific Inhibitors of Vaccinia Orthopoxvirus: Venus Reporter Primary qHTS; Vaccinia virus Venus reporter expression, fluorescence; Potency, µM (doses to about 36.5 µM), inactives show top-dose activity change, negative = inhibition, actives largely listed as inhibitors; 330,000 compounds, 0.46% hits; AID 720580, 2013; calls by dose curve; tested in A549 cells; also: potency is read from the fitted curve at half-maximal effect; nearly all actives have a fitted effect of over 30% in size
Numbers without * were called inactive; i = inactive; ? = inconclusive; / = no result shown; + = active, no number; [ ] = another dose, or the depositor's remark. Most compounds without a hit are left out; they make up all but 7.3% or so of the library. % is scaled to controls: 0 for no effect and ±100 for the full control effect.

SMILES | HCMV antiviral | FMDV antiviral | Vaccinia mCherry | HCV inhibitor | VACV Venus inh
Cc1cccc(Cc2c(C)nc3c(-c4ccccc4)c(C)[nH]n3c2=O)c1 | -79.4* | -9.4% | ? | / | ?
Oc1ccc2ccccc2c1CNc1ccc(Br)cc1 | -15.9 | -9.2% | / | 2.51µM* | /
CC(C)(C)NC[C@@H](O)COc1nsnc1N1CCOCC1 | / | 13.9% | i | / | -19.0%
CCC(C)NS(=O)(=O)c1ccc(S(=O)(=O)Nc2cc3c(cc2C(C)=O)OCO3)cc1 (stereo unspecified) | -25.6 | -1.8% | -28.6% | 14.1µM* | -9.1%
COc1ccc(OC)c(N/C=C/C(=O)c2ccccc2)c1 | -77.6* | 6.31µM* | -10.5% | -28.9% | -9.1%
COc1ccc(OC)c(NC(=O)C(C)n2c(=O)c(-c3ccccc3NC(C)=O)nc3ccccc32)c1 (stereo unspecified) | -1.8 | -9.9% | -14.2% | / | -11.4%
O=C(Cc1ccccc1)N/N=C/c1ccc2c(c1)OCO2 | 45.2 | 71.6% | -1.4% | 8.1% | 0.5%
O=C(NCCCN1CCN(c2ccc(F)cc2)CC1)c1cnn(-c2ccc(F)cc2)c1-n1cccc1 | -19.4 | ? | -27.9% | / | -22.0%
COc1cccc(-c2nccc(-n3ccnc3)n2)c1 | / | 36.0% | -0.1% | / | -2.7%
CC(C)NC(=O)Cn1c(=O)nc(-c2ccccc2)c2ccccc21 | 49.2 | 6.3% | ? | / | -21.9%
CC1=N/C(=C\c2ccc([N+](=O)[O-])cc2)C(=O)N1c1ccc(C)c(Cl)c1 | 0.0 | / | / | / | /
O=C(NC1CCN(Cc2ccccc2)CC1)c1ccccc1OCc1ccccc1 | -13.8 | ? | / | 25.1µM* | /
COc1cc(NC(=O)CCNS(=O)(=O)c2ccc3c(c2)CCN3C(=O)C2CC2)cc(OC)c1 | 1.0 | -14.6% | -1.6% | / | -0.8%
CC1C(=O)O[C@@H]2C[C@@H](C)[C@@H]3CCC(=O)[C@@]3(C)[C@@H](O)[C@H]12 (stereo partly specified) | -6.7 | -22.6% | i | 18.1% | 1.1%
Cc1ccc(S(=O)(=O)N2C[C@H]3n4c(=O)ccc(=O)n4C[C@H](OC(=O)NCC4CCCCC4)[C@@]3(O)C2)cc1 | -102.2* | 31.6µM* | ? | / | ?
O=C1CCCCCN1Cc1nnc(SCc2nc3ccccc3s2)n1-c1ccccn1 | -107.5* | 93.8% | / | -5.4% | /
COc1ccc(-c2csc3ncnc(N4CCN(S(=O)(=O)c5ccc(Cl)s5)CC4)c23)cc1 | -66.1* | -26.8% | ? | 10µM* | -21.0%
Cc1cc2nc(N3CCCN(Cc4cccn4-c4ncccn4)CC3)nc(C)c2cc1C | / | -14.5% | -18.2% | / | 11.9%
OCCCNc1c2ccccc2nc2ccccc12 | -102.0* | -10.1% | 11.2µM* | 11.2µM* | 10µM*
COc1cc(OC)cc(C(=O)NCCC(c2ccccc2)c2ccccc2)c1 | -11.4 | -11.5% | / | 14.1µM* | /
Cc1ccc(NC(=O)c2cnc(SCC(=O)N3CCOCC3)n(C)c2=O)cc1C | ? | ? | -10.5% | / | -4.4%
CC(NC(=O)/C(=C/c1ccc(OC(F)F)cc1)c1ccccc1)c1ccccc1 (stereo unspecified) | -79.3* | ? | ? | ? | ?
COc1ccc(S[C@]2(c3nc(C)no3)CC(=O)N(S(=O)(=O)c3ccc(F)cc3)[C@@H]2c2ccc(OC)cc2)cc1 | -17.7 | / | / | / | /
Nc1ccn(C2OC(CCl)C(O)C2O)c(=O)n1 (stereo unspecified) | -60.7* | -8.6% | ? | / | ?
CCCCCCCCN1C(=O)[C@H](CC(=O)NCCc2ccccc2OC)C[C@@]2(C(=O)OC)CC(C)(C)CC=C12 | 105.4 | -15.9% | -13.5% | / | ?
O=c1oc2ccc(Br)cc2cc1-c1nc2c(s1)CCc1ccccc1-2 | / | / | -19.7% | / | 17.7%
Cc1ccc(NC(=O)N2CC=C(c3c[nH]c4ccccc34)CC2)cc1Cl | -66.0* | -5.8% | -21.7% | / | -14.1%
CCCCC(=O)NC(c1ccccc1OC)c1ccc2cccnc2c1O (stereo unspecified) | + | -16.0% | 7.94µM* | 2.24µM* | -27.6%
CNc1nc(SCc2ccccc2Cl)nc2c1CCCC2 | -39.9 | -28.6% | / | 7.08µM* | ?

Assay outcomes from PubChem.
